A number with no mark means an inactive call.
Test system: MCF10A
Experiment: perturbation Mahalanobis distance of morphological profile vs DMSO controls (Mahalanobis distance (SD units)); higher = stronger morphological change, active = 7 or more
Conditions: 72 h
Experimental: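 MCF10A cells were seeded onto drugs dispensed acoustically into 384-well plates, using one dose per drug chosen from its human peak plasma concentration, and incubated for 72 h at 37 °C. Cells were stained for DNA, tubulin and mitochondria and imaged; 78 CellProfiler features were extracted, plate-normalised and compared with DMSO wells.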

[1] = screen batch: Batch1_Mahalanobis_Distance
[2] = screen batch: Batch2_Mahalanobis_Distance

Structure (SMILES)	perturbation Mahalanobis distance [1]	perturbation Mahalanobis distance [2]
CCN(CC)CCNC(=O)c1c(C)[nH]c(/C=C2\C(=O)Nc3ccc(F)cc32)c1C [Sunitinib] (0.73 µM)	3.08	2.88
CCCc1nc(C(C)(C)O)c(C(=O)OCc2oc(=O)oc2C)n1Cc1ccc(-c2ccccc2-c2nn[nH]n2)cc1 [Olmesartan Medoxomil] (8.1 µM)	2.22	1.74
O=C1CCC(N2C(=O)c3ccccc3C2=O)C(=O)N1 (configuration not stated) [Thalidomide] (19.4 µM)	2.34	2.83
CN1C(=O)CC(c2ccccc2)C1=O (configuration not stated) [Phensuximide] (52.9 µM)	3.2	2.78
O=C1CN(/N=C/c2ccc(-c3ccc([N+](=O)[O-])cc3)o2)C(=O)N1 [Dantrolene] (23.9 µM)	2.62	3.85
O=[N+]([O-])c1cnc(CO)n1CCO [Hydroxymetronidazole] (58.4 µM)	2.36	3.44
C#C[C@]1(O)CC[C@H]2[C@@H]3CCC4=CC(=O)CC[C@@H]4[C@H]3CC[C@@]21CC [Levonorgestrel] (0.24 µM)	3.22	2.71
CC1(C)O[C@@H]2[C@@H](CO[C@@]3(COS(N)(=O)=O)OC(C)(C)O[C@@H]23)O1 [Topiramate] (76.6 µM)	2.96	3.08
NNc1nncc2ccccc12 [Hydralazine] (15.6 µM)	4.07	3.91
CN1CCC(=C2c3ccccc3CCc3cccnc32)CC1 [Azatadine] (0.43 µM)	2.42	2.53
CC[N+](C)(CC)CCOC(=O)C(O)(c1ccccc1)C1CCCCC1 (configuration not stated) [Oxyphenonium Bromide] (0.07 µM)	2.2	2.44
Cc1nc(-c2ccc(OCC(C)C)c(C#N)c2)sc1C(=O)O [Febuxostat] (178 µM)	2.73	3.22
COCc1c(C(C)C)nc(C(C)C)c(/C=C/[C@@H](O)C[C@@H](O)CC(=O)O)c1-c1ccc(F)cc1 [Cerivastatin] (0.46 µM)	13.3 (active)	13.1 (active)
Cc1[nH]c(=O)c(C#N)cc1-c1ccncc1 [Milrinone] (5.9 µM)	2.49	3.46
O=C(O)P(=O)(O)O [Foscarnet] (887 µM)	3.95	2.62
OCCN(CCO)c1nc(N2CCCCC2)c2nc(N(CCO)CCO)nc(N3CCCCC3)c2n1 [Dipyridamole] (19.8 µM)	2.41	3.01
CCN(CC)C(=O)/C(C#N)=C/c1cc(O)c(O)c([N+](=O)[O-])c1 [Entacapone] (6.6 µM)	1.99	2.48
COc1cccc2c1C(=O)c1c(O)c3c(c(O)c1C2=O)C[C@@](O)(C(=O)CO)C[C@@H]3O[C@H]1C[C@H](N)[C@H](O)[C@H](C)O1 [Doxorubicin] (0.18 µM)	11.1 (active)	16.7 (active)
O=C1CC2(CCCC2)CC(=O)N1CCCCN1CCN(c2ncccn2)CC1 [Buspirone] (0.05 µM)	1.84	3.36

Structure (SMILES)	perturbation Mahalanobis distance [1]	perturbation Mahalanobis distance [2]
CN[C@H]1CC[C@@H](c2ccc(Cl)c(Cl)c2)c2ccccc21 [Sertraline] (3.3 µM)	2.81	4.31
COC(=O)[C@H](c1ccccc1Cl)N1CCc2sccc2C1 [Clopidogrel] (0.12 µM)	3.1	2.59
COc1ccc2c3c1O[C@H]1C[C@@H](O)C=C[C@@]31CCN(C)C2 [Galantamine] (20 µM)	2.14	2.43
COc1ccccc1Oc1c(NS(=O)(=O)c2ccc(C(C)(C)C)cc2)nc(-c2ncccn2)nc1OCCO [Bosentan] (33.6 µM)	3.04	5.42
CCCCc1oc2ccc(NS(C)(=O)=O)cc2c1C(=O)c1ccc(OCCCN(CCCC)CCCC)cc1 [Dronedarone] (1.3 µM)	3.58	2.07
CCN(CCO)CCCC(C)Nc1ccnc2cc(Cl)ccc12 (configuration not stated) [Hydroxychloroquine] (1.5 µM)	3.38	2.9
CN(CCOc1ccc(CC2SC(=O)NC2=O)cc1)c1ccccn1 (configuration not stated) [Rosiglitazone] (4.2 µM)	2.03	3.13
O=C(O)c1cnccn1 [Pyrazinoic Acid] (604.4 µM)	2.79	2.79
Nc1c2c(nc3ccccc13)CCCC2 [Tacrine] (0.25 µM)	2.25	2.5
Cc1cc2cc3c(C)cc(=O)oc3c(C)c2o1 [Trioxsalen] (0.07 µM)	2.32	2.45
O=C(CCCCCCC(=O)Nc1ccccc1)NO [Vorinostat] (9.8 µM)	11 (active)	18.4 (active)
COC(=O)Nc1nc2ccc(C(=O)c3ccccc3)cc2[nH]1 [Mebendazole] (1.7 µM)	5.89	3.69
CCCCCCCN(CC)CCCC(O)c1ccc(NS(C)(=O)=O)cc1 (configuration not stated) [Ibutilide] (0.08 µM)	2.16	2.06
CCS(=O)(=O)CCn1c([N+](=O)[O-])cnc1C [Tinidazole] (192.9 µM)	2.45	2.69
CNC(=O)c1cc(Oc2ccc(NC(=O)Nc3ccc(Cl)c(C(F)(F)F)c3)cc2)ccn1 [Sorafenib] (10.76 µM)	2.94	2.6
CN1CCN(CCCN2c3ccccc3Sc3ccc(C(F)(F)F)cc32)CC1 [Trifluoperazine] (0.12 µM)	1.97	3.67
CC(C)NCC(O)COc1ccc(CC(N)=O)cc1 (configuration not stated) [Atenolol] (18.8 µM)	2.37	2.25
CC[C@H]1OC(=O)[C@H](C)[C@@H](O[C@H]2C[C@@](C)(OC)[C@@H](O)[C@H](C)O2)[C@H](C)[C@@H](O[C@@H]2O[C@H](C)C[C@H](N(C)C)[C@H]2O)[C@](C)(O)C[C@@H](C)CN(C)[C@H](C)[C@@H](O)[C@]1(C)O [Azithromycin] (6.7 µM)	3.29	4.74
CCC(C)n1ncn(-c2ccc(N3CCN(c4ccc(OC[C@H]5CO[C@](Cn6cncn6)(c6ccc(Cl)cc6Cl)O5)cc4)CC3)cc2)c1=O (some centres not stated) [Itraconazole] (14.2 µM)	2.19	2.7

Structure (SMILES)	perturbation Mahalanobis distance [1]	perturbation Mahalanobis distance [2]
CCCc1nc(C(C)(C)O)c(C(=O)O)n1Cc1ccc(-c2ccccc2-c2nn[nH]n2)cc1 [Olmesartan] (10 µM)	2.22	2.24
C[C@@H](O[C@@H]1OCCN(Cc2nc(=O)[nH][nH]2)[C@@H]1c1ccc(F)cc1)c1cc(C(F)(F)F)cc(C(F)(F)F)c1 [Aprepitant] (20.7 µM)	5.02	3.18
CC(C)(Oc1ccc(Cl)cc1)C(=O)O [Clofibric Acid] (368 µM)	3.07	2.64
NC(N)=NC(=O)c1nc(Cl)c(N)nc1N [Amiloride] (1.1 µM)	5.52	3.78
CC/C(=C(\c1ccccc1)c1ccc(OCCN(C)C)cc1)c1ccccc1 [Tamoxifen] (6.7 µM)	2.61	2.63
CCCCN(CCCC)CCC(O)c1cc2c(Cl)cc(Cl)cc2c2cc(C(F)(F)F)ccc12 (configuration not stated) [Halofantrine] (63.9 µM)	7.37 (active)	2.57
OCC(O)COc1ccc(Cl)cc1 (configuration not stated) [Chlorphenesin] (83.9 µM)	2.63	4
OC(CCN1CCCCC1)(c1ccccc1)C1CCCCC1 (configuration not stated) [Trihexyphenidyl] (3.3 µM)	1.96	2.42
CN(C)CCCN1c2ccccc2CCc2ccccc21 [Imipramine] (6.2 µM)	6.2	4.52
CC12CCC(=O)C=C1C=CC1C2CCC2(C)C1CCC21CCC(=O)O1 (configuration not stated) [Canrenone] (3 µM)	3.06	3.02
CNC1(C)C2CCC(C2)C1(C)C (configuration not stated) [Mecamylamine] (3.6 µM)	2.25	3.11
CCN(CC)Cc1cc(Nc2ccnc3cc(Cl)ccc23)ccc1O [Amodiaquine] (0.7 µM)	2.08	2.97
CN(C)C(=N)N=C(N)N [Metformin] (38.4 µM)	1.76	1.8
COc1cnc(NS(=O)(=O)c2ccc(N)cc2)nc1 [Sulfameter] (322.8 µM)	6.64	3.67
CCCCNc1cc(C(=O)O)cc(S(N)(=O)=O)c1Oc1ccccc1 [Bumetanide] (1 µM)	3.62	2.57
OC[C@H]1O[C@@H](n2cnc3c2NC=NC[C@H]3O)C[C@@H]1O [Pentostatin] (55.9 µM)	4.44	3.34
CCCSc1ccc2nc(NC(=O)OC)[nH]c2c1 [Albendazole] (28.3 µM)	13.8 (active)	15.4 (active)
Cc1c(OCC(F)(F)F)ccnc1CS(=O)c1nc2ccccc2[nH]1 (configuration not stated) [Lansoprazole] (23 µM)	4.87	8.49 (active)
